From PubChem BioAssay (NCI)
The panel holds about 83,000 compounds, 20% with a hit somewhere; the sample as a whole holds those more often.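 Activity criterion: percent growth below 10, measured after cells in 96-well plates were exposed to a single compound concentration for 48 hours.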 A number with no mark means an inactive call. Calls of active or inactive are those of the source.

tested on: NCI-H23 lung; test: NCI-60 one-dose screen, 48 h (100 = growth as untreated, 0 = no growth, -100 = all killed); settings: 10 µM unless noted
Experimental: Growth inhibition of the NCI-H23 human Non-Small Cell Lung tumor cell line is measured as a screen for anti-cancer activity. Cells are grown in 96 well plates and exposed to the test compound for 48 hours. Compounds are tested at a single concentration, which is 10^-5 M for most compounds. The reported endpoint is percent growth (GI% or GIPRCNT), where numbers from 0 - 100% represent growth inhibition, and numbers from -100% - 0 represent cell death. For example, a value of 40 represents 60% growth inhibition. A value of 0 means no net growth occurred over the course of the experiment. A value of -40 indicates 40% of cells at the beginning of the experiment died by the end of the experiment. A value of -100 means all cells are dead at the end of the experiment.
NCI-60 Human Tumor Cell Lines Screen was performed using the standard one-dose NCI protocol, which is described in more detail at https://dtp.cancer.gov/discovery_development/nci-60/default.htm.
Compounds with GIPRCNT values below 10 were considered active. Activity score was based on GIPRCNT using the following formula: […]
Score is 0 for GIPRCNT values of 100 or above, 50 for GIPRCNT values of 0, and 100 for GIPRCNT values of -100.

Compound | growth
NS(=O)(=O)c1ccc(-n2ncc3c(=O)[nH]c(CN4CCN(c5cc6c(cc5F)c(=O)c(C(=O)O)cn6C5CC5)CC4)nc32)cc1 | 87.9%
O=C(CCCCN1CCOCC1)Nc1ccc(Cn2nnc3c2C(=O)c2nnn(Cc4ccc(NC(=O)CCCCN5CCOCC5)cc4)c2C3=O)cc1 | -18% (active)
C=C1CC2(OC1=O)C(=O)N(CCCCCCCCCCCCN1C(=O)C3(CC(=C)C(=O)O3)c3ccccc31)c1ccccc12 (stereo not given) | 84.6%
CCC(c1ccc(O)cc1)C(CC)c1ccc(O)c(F)c1 (stereo not given) | 77%
Cc1cc(Cl)ccc1Nc1nc(C(F)(F)F)ccc1C(=O)N/N=C/c1ccc(F)cc1 | 16.4%
C=CC[N+]1(CCO)CCN=C1CCCCCCCCCCCCC (stereo not given) | -86.7% (active)
CCN(CC)Cc1cc(Nc2c3ccc(Cl)cc3nc3c(C)cccc23)ccc1O | -75.5% (active)
C[C@@H]1CCC2=C(CCC[C@]2(C)C(=O)O)[C@@]1(C)CCc1ccoc1 | 99.4%
Nc1cc(O)cc2cccnc12 | 53.1%
COc1ccc(/C=C2\CN(C(=O)CCN3CCC(=NO)CC3)C/C(=C\c3ccc(OC)cc3)C2=O)cc1 | -4.73% (active)
O=[N+]([O-])c1c(F)cccc1Nc1cccc(F)c1 | 104%
COc1ccc(-c2cc(NC(=O)Nc3ccc(O)cc3)no2)cc1 | 89.5%
CC(=O)Oc1ccc(Nc2c3ccccc3nc3ccccc23)cc1 | 11.9%
C=C1CCC2C3(C)COC(c4cccc(Cl)c4)OC3CCC2(C)C1/C=C/C1=CCOC1=O (stereo not given) | 38.2%
CC(=O)C1=C(O)C=C2Oc3c(C(=O)/C=C/c4cc(C(F)(F)F)cc(C(F)(F)F)c4)c(O)c(C)c(O)c3[C@]2(C)C1=O | -55.8% (active)
CC1(C)OCC2OC3(C(=O)O)OC(C)(C)OC3C2O1 (stereo not given) | 102%
COc1cccc(-c2nc3sccn3c2-c2ccnc(NCCCNS(=O)(=O)c3ccc(Cl)cc3)c2)c1 | 54.4%
COc1ccc2nc3cc(Cl)ccc3c(N3CCN(c4nccc(NCc5ccccc5)n4)CC3)c2c1 | 73.2%
CCCCNc1ccc2c3c1cccc3c(=O)n1c3ccccc3nc21 | 60%
CSc1nc(NCCCNc2ccnc3cc(Cl)ccc23)cc(-c2ccccc2)n1 | 67.6%

Compound | growth
C=CCSc1nnc(-c2ccc(C(C)(C)C)cc2)n1-c1cccc(C(F)(F)F)c1 | 35.4%
CCCCCCCCOC(=O)CC[C@@H](C)[C@H]1CC[C@H]2[C@@H]3[C@H](OC(=O)CCN)C[C@@H]4C[C@H](OC(=O)CCN)CC[C@]4(C)[C@H]3C[C@H](OC(=O)CCN)[C@]12C | 90.3%
COc1cc(NCCCCN=C(N)N)c2ncccc2c1 | 13.9%
CNC(=O)c1cc(Oc2ccc3nc(NC(=O)Nc4ccc(N5CCC(N(C)C)CC5)cc4)sc3c2)ccn1 | 88.1%
CNCc1cccc2c1OCCOCCOCCN(C)S(=O)(=O)c1ccc(cc1)-c1cnc(N)c(n1)C(=O)N2 | 52.6%
COc1ccc(-c2c(C)noc2-c2ccc(O)cc2O)cc1 | 81.4%
c1ccc(CSc2ncnc3nc[nH]c23)nc1 | 99.1%
CC[C@]12C=CCN3CC[C@@]4(c5ccc(OC)cc5N(C)[C@H]4[C@@](O)(C(=O)OC)[C@@H]1OC(=O)CCC(=O)N[C@@H](Cc1c[nH]c4ccccc14)C(=O)OC)[C@@H]32 | 101%
O=C1/C(=C\c2cn(C(=O)c3ccc(Cl)cc3)c3ccccc23)c2ccccc2N1c1c(Cl)cccc1Cl | 97.2%
COc1ccc(C2Nc3ccccc3-n3cccc32)cc1 (stereo not given) | 80.4%
COc1ccc(/C(=C/c2ccc3ccccc3c2)c2nn[nH]n2)cc1OC | 31.5%
NS(=O)(=O)c1ccc(Nc2nc3n[nH]c(Nc4ccccc4)c3c(=O)[nH]2)cc1 | 94.9%
COc1cc(-c2c3c(nc4c2c(C)nn4-c2ccccc2)-c2ccccc2C(=O)C3=O)cc(OC)c1OC | 76.6%
Cc1ccc2c(NCCCN(C)C)c3c(C)nn(C)c3nc2c1 | 51.6%
CC1=C(NCCN2CCCC2)C(=O)c2c(OCc3ccc(F)c(Cl)c3)cccc2C1=O | 69.8%
Cc1ccc(S(=O)(=O)N(CCc2ccc(Cl)cc2)S(=O)(=O)c2ccc(C)cc2)cc1 | 90.9%
Nc1nc2c(c3ncccc13)C(c1ccc(Cl)c(Cl)c1)Cc1ncccc1-2 (stereo not given) | 32.7%
COC1C/C(=N\O)C2OC(c3ccccc3)OCC2O1 (stereo not given) | 101%
C/C=C/C(N)=O | 96.9%
O=C(/C=C\c1ccc2ccccc2n1)c1cc(Cl)ccc1O | 63.2%
